Laboratory results from PubChem BioAssay AID624088 (Broad Institute, 2012).

Assay: nuclear b-catenin accumulation in U2-OS cells – cell-based, PathHunter, beta-gal complementation, dry powder, orthogonal assay for GSK3b inhibitor project, dose response (AID 624088)
Details: U2-OS PathHunter beta-catenin translocation, beta-gal luminescence, 6 h; series mostly up to 26 µM; activity change, negative = active: at the top concentration;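 active = fitted potency no more than ten times the top tested concentration; inactive = fitted potency more than ten times the top tested concentration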

Activity change, negative = active, inactive:
COc1ccccc1[C@H]1C2=C(CC(C)(C)CC2=O)Nc2n[nH]c(C(F)(F)F)c21 -21.2%
COc1ccccc1C1C2=C(CCCC2=O)Nc2n[nH]c(C)c21 (stereo not given) 2.27%
COc1ccccc1C1C2=C(CC3(CCCCC3)CC2=O)Nc2n[nH]c(C)c21 (stereo not given) -10.4%
O/N=C/c1cn(-c2ccccc2)nc1-c1ccc(Cl)cc1 -6.62%
COc1ccccc1C1C2=C(CC(C)(C)CC2=O)Nc2n[nH]c(-c3ccccc3)c21 (stereo not given) -5.82%
Cc1[nH]nc2nc3c(cc12)C(=O)CC(C)(C)C3 -0.088%
Cc1[nH]nc2c1C(C)C1=C(CC(C)(C)CC1=O)N2 (stereo not given) -6.12%
COc1ccccc1C1C2=C(CC(C)(C)CC2=O)Nc2ccccc21 (stereo not given) 3.16%
Cc1[nH]nc2c1[C@H](c1ccccc1C(F)(F)F)C1=C(CC(C)(C)CC1=O)N2 -8.73%
COc1ccccc1C1C2=C(CCC(C)(C)C2=O)Nc2n[nH]c(C)c21 (stereo not given) -2.98%
COc1ccccc1C1C2=C(CC(C)(C)CC2=O)Nc2onc(C)c21 (stereo not given) 4.28%
COc1ccccc1[C@@H]1C2=C(CC(C)(C)CC2=O)Nc2n[nH]c(C)c21 -8.38%
COc1ccc(-c2nn(-c3ccccc3)cc2CO)cc1 3.06%
Cc1ccccc1C1C2=C(CC(C)(C)CC2=O)Nc2n[nH]c(C)c21 (stereo not given) -13.1%
Cc1[nH]nc2c1C(c1ccc(C(F)(F)F)cc1)C1=C(CC(C)(C)CC1=O)N2 (stereo not given) -0.417%
Cc1[nH]nc2c1C(C1CC1)C1=C(CC(C)(C)CC1=O)N2 (stereo not given) 0.6%
Cc1[nH]nc2c1C(C1CCCCC1)C1=C(CC(C)(C)CC1=O)N2 (stereo not given) -2.42%
COc1ccccc1C1C(C(C)=O)=C(C)Nc2n[nH]c(C)c21 (stereo not given) -3.19%
COc1ccccc1-c1c2c(nc3n[nH]c(C)c13)CCC2=O 3.68%
COc1ccc(-c2nn(-c3ccccc3)cc2C(=O)O)cc1 -5.37%
